Assay outcomes as filed in PubChem.
Most compounds without a hit are left out; they make up all but 2.7% or so of the library.
GLP-1R inv ag: qHTS of GLP-1 Receptor Inverse Agonists (Inhibition Mode) | Glucagon-like peptide 1 receptor (Homo sapiens), P43220 | HEK293 GLP-1R CRE-luciferase, luminescence, 24 h; GLP-1R form is constitutively active | Potency, µM (doses to about 38.3 µM), usual class: inhibitors | 410,000 tested, 1.6% active; also: nearly all actives have a fitted effect of over 55% in size
Target sequence (P43220 whole entry, looked up): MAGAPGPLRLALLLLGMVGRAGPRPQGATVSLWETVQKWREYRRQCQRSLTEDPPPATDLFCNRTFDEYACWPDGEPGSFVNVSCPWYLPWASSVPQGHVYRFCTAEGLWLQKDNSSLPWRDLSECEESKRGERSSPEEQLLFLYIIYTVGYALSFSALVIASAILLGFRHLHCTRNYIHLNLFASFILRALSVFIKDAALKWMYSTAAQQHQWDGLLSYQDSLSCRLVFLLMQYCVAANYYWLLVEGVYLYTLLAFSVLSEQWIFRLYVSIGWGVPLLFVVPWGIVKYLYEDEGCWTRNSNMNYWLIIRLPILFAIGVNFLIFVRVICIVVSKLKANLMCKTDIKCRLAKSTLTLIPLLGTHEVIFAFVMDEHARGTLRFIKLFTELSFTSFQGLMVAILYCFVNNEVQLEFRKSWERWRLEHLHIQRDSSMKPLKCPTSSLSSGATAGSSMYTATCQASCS
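Cells are plated, allowed 12 hours at 37 deg C, then treated with compounds for 24 hr before luciferase detection reagent is added and luminescence is read after 12 min at room temperature. The HEK293 line carries constitutively active GLP-1R with a cAMP-responsive reporter.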
HEK293 tox: qHTS of GLP-1 Receptor Inverse Agonists: Cytotox Screen. HEK293 cAMP-luciferase reporter cells, luminescence, 24 h. Potency, µM (top dose mostly 38.3 µM), hits mostly inhibitors. 410,000 tested, 0.13% active. AID 624418, 2012;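 also: loss of luciferase light is scored as toxicity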
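Step one: seed cells (200 cells/uL, DMEM with 10% Nu serum, 1% pen-strep). Step two: 12-hour incubation at 37 deg C. Step three: pin 23 nL compound, incubate 24 hr. Step four: add luciferase reagent, read luminescence 12 min later.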
GLP-1R agonist: qHTS of GLP-1 Receptor Agonists; Glucagon-like peptide 1 receptor (Homo sapiens), P43220; HEK293 GLP-1R CRE-luciferase, luminescence, 4-6 h; cells express a hypersensitive GLP-1R form; Potency, µM (series often up to 45.6 µM), most hits filed as activators; 380,000 tested, 0.007% active; AID 624172, 2012
IDH1 R132H inh: qHTS for Inhibitors of mutant isocitrate dehydrogenase 1 (IDH1): qHTS; Isocitrate dehydrogenase [NADP] cytoplasmic (Homo sapiens), O75874; IDH1-R132H enzyme, NADPH consumption, diaphorase/resazurin fluorescence; 390,000 tested, 0.093% active; Potency, µM (series often up to 76.6 µM), actives largely listed as inhibitors; AID 602179, 2012; also: nearly all actives have a fitted effect of over 65% in size
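IDH1-R132H (0.5 ug/mL dispensed) in pH 7.5 Tris buffer was preincubated 30 min with compound, then given a substrate mix of 0.016 mM NADPH and 2 mM alpha-KG for 80 min at room temperature; remaining NADPH was read by diaphorase/resazurin fluorescence.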
TrxR1 substrate: qHTS Assay for Substrates of Mammalian Selenoprotein Thioredoxin Reductase 1 (TrxR1): qHTS; Thioredoxin reductase 1, cytoplasmic (Rattus norvegicus), O89049; purified TrxR1 substrate turnover, NADPH consumption readout; Potency, µM (doses to about 114 µM); 390,000 tested, 0.01% active; AID 588456, 2011; also: nearly all actives have a fitted effect of over 50% in size
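Rat TrxR1, dispensed at 90 nM, was prereduced with 400 uM NADPH (final) for 5 min at ~22 deg C, then incubated with compound 15 min before 400 uM selenite. A first-read NADPH fluorescence drop versus no-compound background flagged substrates.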
rTrxR1 inhibitor: qHTS Assay for Inhibitors of Mammalian Selenoprotein Thioredoxin Reductase 1 (TrxR1): qHTS; recombinant rTrxR1, NADPH fluorescence consumption, selenite substrate; 390,000 tested, 1% active; Potency, µM (titrated, usually from 114 µM), hits mostly inhibitors; AID 588453, 2011; Thioredoxin reductase 1, cytoplasmic (Rattus norvegicus), O89049; also: nearly all actives have a fitted effect of over 65% in size
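Rat TrxR1 (90 nM in the dispensed reagent) was pre-reduced with 400 uM NADPH for 5 min at room temperature, then incubated with compound for 15 min. After 400 uM selenite was added, NADPH fluorescence (Ex 340/Em 450 nm) was followed for 8 min.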
Numbers stand for hits; - = inactive; ? = inconclusive; . = no result shown; [ ] = dose if it differs, or a comment. Calls follow the shape of the dose curve; as a rule, active = well fitted curve in the direction sought with a large enough effect; inconclusive = small, poorly fitted or top-dose-only effect, or another doubt; inactive = no such curve, though single readings can be large; an effect the other way counts as inactive or inconclusive.

SMILES	GLP-1R inv ag	HEK293 tox	GLP-1R agonist	IDH1 R132H inh	TrxR1 substrate	rTrxR1 inhibitor
COc1ccc2[nH]cc(CCNC(=O)Nc3ccccc3)c2c1	?	-	-	-	-	-
O=C(c1ccc2c(c1)N(Cc1ccc(Cl)cc1)C(=O)c1ccccc1S2=O)N1CCC(Cc2ccccc2)CC1 (stereo unspecified)	?	-	-	-	-	-
Cc1sc2ncn(-n3c(C)ccc3C)c(=O)c2c1C	-	-	-	-	-	?
CCOc1ccc(-n2nc(CO)c(C(=O)NCc3ccc(Cl)cc3)n2)cc1	-	-	.	-	-	-
Cc1ccccc1NC(=S)NC(=O)/C=C/c1ccco1	-	-	-	-	-	16µM
CCOCc1cc(CN2CCN(c3ccccc3OC)CC2)c(O)c2ncccc12	5µM	-	.	.	-	-
O=C(Nc1cc2ccccc2oc1=O)c1ccccc1	7.94µM	-	-	-	-	-
O=C(CCCCCNC(=O)N1CCn2c1nc1ccccc12)NCc1ccccc1Cl	7.08µM	-	-	-	-	-
CCc1ccccc1Nc1nn2c(=O)c3ccc(C(=O)NC(C)c4ccccc4)cc3nc2s1 (stereo unspecified)	5.6µM	-	-	-	-	-
Cc1ccc(N2C(=O)C3C4C=CC(CNC(=S)N5CCN(c6ccccc6)CC5)(O4)C3C2=O)cc1 (stereo unspecified)	-	-	-	-	-	20µM
CC1=CCC(C(=O)N/N=C/c2cccs2)C(c2ccc(F)cc2)C1 (stereo unspecified)	10µM	-	-	-	-	-
CC(=O)Nc1ccc(N(C(=O)c2cnccn2)C(C(=O)NC2CCCCC2)c2ccc(F)cc2)cc1 (stereo unspecified)	-	-	-	-	-	-
FC(F)C(F)(F)Oc1cccc(Nc2nccn3c(-c4ccc5ccccc5c4)cnc23)c1	11µM	-	-	.	.	.
O=C(Cc1ccc(F)cc1)Nc1nc(-c2ccc(F)c(F)c2)cs1	?	-	-	-	-	-
O=[N+]([O-])c1ccc(S(=O)(=O)CC(CN2CCOCC2)N2CCOCC2)cc1 (stereo unspecified)	-	-	-	-	-	-
Cc1cccc(CN2CCN(C(=O)c3cccc4ccccc34)CC2)c1	?	-	-	-	-	-
NC(=O)[C@H]1CC2(CC(c3cccc(NC(=O)COc4ccc(Cl)cc4)c3)=NO2)CN1C(=O)CC(c1ccccc1)c1ccccc1 (stereo partly specified)	10µM	-	-	-	-	-
COc1ccc(NC(=O)C(=O)NCCc2csc3nc(-c4ccccc4F)nn23)cc1OC	-	-	.	-	-	-
CCCCc1ccc(NC(=O)CC(C)(C)C)cc1	11µM	-	-	-	-	-
COc1ccc(/C=C\c2onc(C)c2S(=O)(=O)N2CCC(C(=O)Nc3ccc(Cl)cc3)CC2)cc1	-	-	.	-	-	-
Cc1cccc(Nc2nnc(-n3nc(C)cc3C)c3ccccc23)c1	-	-	.	-	-	-
COc1ccc(CN2CCN(Cc3ccc(C)cc3)CC2)c(OC)c1	?	-	-	-	-	-
COc1cc(/C=N/Nc2ccccc2)ccc1OC(=O)c1cccs1	?	-	-	-	-	-
